From PubChem BioAssay AID2717 (Broad Institute, 2010)
Out of some 300,000 compounds screened, about 3,200 (1.1%) were called active. Rule as the data show it: active = inhibition above about 75%; inconclusive = no clear call, values can overlap the other calls; inactive = below that; tested in HMLE shEcad cells. What follows is part of a selection rich in actives, with near analogues and random picks from the rest.

test: cancer stem cell viability inhibitors, primary screen, luminescence (AID 2717); conditions: cancer stem cell-like cells viability, at 7.5 µM, hits give high values

Which inhibition does the source give for Cc1cc(C)n(-c2c(F)c(F)c(COC(=O)c3ccccc3)c(F)c2F)n1 here?
The inhibition was 3.98% (inactive).

With O=C(CC1NCCc2ccccc21)Nc1cccc(Cl)c1 (stereo unspecified) as the molecule, how does the inhibition read?
Its inhibition is 7.22% (inactive).

Which inhibition does the source give for Cc1ccc(Oc2nc(-c3ccccn3)nc3ccccc23)cc1 here?
The inhibition was 4.28% (inactive).

Which inhibition does the source give for COc1ccccc1-c1sc2ccccc2c1C#CC1(O)CCCCC1 here?
Its inhibition is 105% (active).

For O=C(COC(=O)CSc1ccccc1)Nc1ccc(F)cc1F, which inhibition is on record?
Its inhibition is -0.0328% (inactive).

With CC(OC(=O)c1c(F)cccc1F)C(=O)NCCC1=CCCCC1 (stereo unspecified) as the molecule, how does the inhibition read?
The inhibition was -17.6% (inactive).

For O=C(Nc1ccccc1Cl)Nn1cnnc1, which inhibition is on record?
Its inhibition is -3.82% (inactive).

Which inhibition does the source give for CCC1(C)NC(=O)N(CC(=O)N2CCN(c3cccc(Cl)c3)CC2)C1=O (stereo unspecified) here?
Its inhibition is 3.29% (inactive).

Which inhibition does the source give for COc1cc2cc(C(=O)N/N=C/c3cccc(OC)c3OC)[nH]c2cc1OC here?
The inhibition was 8.69% (inactive).

For Oc1c(C=Nc2cccc3nsnc23)ccc2ccccc12, which inhibition is on record?
The inhibition was 87.2% (active).

For CC1CCCCC1NC(=O)Cn1cnc2c1c(=O)n(C)c(=O)n2C (stereo unspecified), which inhibition is on record?
The inhibition was -15.5% (inactive).

Which inhibition does the source give for CC(C)(C)OC(=O)C[C@@H]1C/C=C\C[C@@H](CC(=O)N[C@@H](CO)Cc2ccccc2)C(=O)N2CCC[C@H]2COC1=O here?
Its inhibition is -16.5% (inactive).

For Clc1cccc(N=C2NN=C(c3ccc4c(c3)OCCO4)CS2)c1, which inhibition is on record?
The inhibition was 17.2% (inactive).

For O=C(Nc1ccncc1)c1ccc(Cl)c([N+](=O)[O-])c1, which inhibition is on record?
Its inhibition is 2.54% (inactive).

For COc1cc(/C=N/O)cc(Br)c1OS(=O)(=O)c1ccc(C)cc1, which inhibition is on record?
Its inhibition is -11.5% (inactive).

For O=C(CCNC(=O)c1ccc(Cl)cc1)NC1CCCc2ccccc21 (stereo unspecified), which inhibition is on record?
Its inhibition is 27% (inactive).

Which inhibition does the source give for Cc1c(C(=O)N2CCCc3ccccc32)oc2ccccc12 here?
The inhibition was -3.96% (inactive).

For COc1ccc2sc(-c3ccc(N(C)C)cc3)c(-c3ccc4cc[nH]c4c3)c2c1, which inhibition is on record?
Its inhibition is 83.3% (active).

Which inhibition does the source give for COc1cc(/C=C/C(=O)Nc2ccc(OC)c(S(=O)(=O)N3CCOCC3)c2)ccc1OCC#N here?
The inhibition was 42.4% (inactive).

For C[C@H](CO)N1C[C@H](C)[C@@H](CN(C)C(=O)Nc2ccc3c(c2)OCO3)Oc2c(cccc2N(C)C)C1=O, which inhibition is on record?
The inhibition was -12.1% (inactive).

Which inhibition does the source give for O=C(Cc1nc2ccccc2[nH]c1=O)c1ccc(Cl)cc1 here?
The inhibition was -22.9% (inactive).

With CC1(C)C=C2[C@H]3CC[C@@H]4[C@@]5(C)CCC(=O)C(C)(C)[C@@H]5CC[C@@]4(C)[C@]3(C)CC[C@@]2(C(=O)O)CC1 as the molecule, how does the inhibition read?
Its inhibition is 107% (active).

Which inhibition does the source give for O=C(COc1ccc([N+](=O)[O-])cc1Cl)Nc1ccc2[nH]c(=O)[nH]c2c1 here?
The inhibition was -8.82% (inactive).

Which inhibition does the source give for COc1ccc(/C=C/C(=O)Nc2ccc(C)cc2)cc1S(=O)(=O)N1CCOCC1 here?
The inhibition was -2.38% (inactive).

Which inhibition does the source give for Cc1ccc(SCc2c(C(=O)N/N=C/c3cccnc3)nnn2-c2nonc2N)cc1 here?
The inhibition was 1.7% (inactive).

With O=C(/C=C(O)/C=C/c1ccc(O)cc1)/C=C/c1ccc(O)cc1 as the molecule, how does the inhibition read?
The inhibition was 44.3% (inactive).

For Cc1cccc(N(C)C(=O)c2cc3c(=O)[nH]c4ccc(C)cc4c3s2)c1, which inhibition is on record?
Its inhibition is 80.5% (active).

For COc1ccc(S(=O)(=O)N(C)C[C@H]2Oc3ccc(NS(=O)(=O)c4cccs4)cc3CC(=O)N([C@H](C)CO)C[C@H]2C)cc1, which inhibition is on record?
Its inhibition is -7.45% (inactive).

With CCN(CC)c1ccc(/C=N/NC(=O)c2cnccn2)c(O)c1 as the molecule, how does the inhibition read?
The inhibition was 102% (active).

For CN(C(=O)c1cccc(NC(=O)Cc2ccc([N+](=O)[O-])cc2)c1)C1CCC1, which inhibition is on record?
The inhibition was 1.28% (inactive).

For COc1ccccc1N1CCN(C(=O)CSc2ncnc3c2cnn3-c2ccc(C)c(C)c2)CC1, which inhibition is on record?
Its inhibition is 75.8% (active).

Which inhibition does the source give for COc1ccc(Nc2nc(-c3cccnc3)nc3ccccc23)cn1 here?
Its inhibition is 2.87% (inactive).

Which inhibition does the source give for Oc1ccccc1N1CCN(C(=S)NCc2ccccc2)CC1 here?
Its inhibition is 12% (inactive).

Which inhibition does the source give for O=C(OCC(=O)N1CCCCCC1)c1ccc(Br)c(S(=O)(=O)N2CCOCC2)c1 here?
Its inhibition is -10.2% (inactive).

For CCCCOC(=O)Cn1c(=N)n(CCN(CC)CC)c2ccccc21, which inhibition is on record?
Its inhibition is 0.539% (inactive).

Which inhibition does the source give for CCSc1ncc(Cl)c(C(=O)Nc2cc(C)ccc2C)n1 here?
Its inhibition is -7.15% (inactive).

For COc1cccc(NC(=O)COC(=O)c2ccc3ccccc3n2)c1, which inhibition is on record?
Its inhibition is -12.4% (inactive).

For CCOc1cccc(/C=C/c2ccc3ccccc3n2)c1OC(C)=O, which inhibition is on record?
The inhibition was 64.6% (inactive).

For O=C(NCCc1ccco1)c1ccc(OCc2cn3ccccc3n2)cc1, which inhibition is on record?
The inhibition was -8.4% (inactive).

With COc1ccc(OC)c(/C=C/C(=O)c2ccc3c(c2)OCO3)c1 as the molecule, how does the inhibition read?
Its inhibition is 23.6% (inactive).

Which inhibition does the source give for CC(C)=CCc1c(O)c(CC=C(C)C)c2occ(-c3ccc(O)cc3)c(=O)c2c1O here?
Its inhibition is 100% (active).

Which inhibition does the source give for O=C(CCNC(=O)c1ccccc1Cl)NN=Cc1ccco1 here?
Its inhibition is -8.03% (inactive).

For O=C(CSc1nnc(-c2ccncc2)o1)Nc1cccc(Cl)c1, which inhibition is on record?
Its inhibition is 7.36% (inactive).

Which inhibition does the source give for CSCCC1NC(=O)N(CC(=O)Nc2cccc(S(=O)(=O)N3CCCCCC3)c2)C1=O (stereo unspecified) here?
The inhibition was -15.7% (inactive).

Which inhibition does the source give for COc1ccc(Nc2cc(Cl)ccc2C(=O)O)cn1 here?
The inhibition was 5.84% (inactive).

Which inhibition does the source give for O=C1/C(=C\c2cccnc2)CN(Cc2ccccc2)C/C1=C\c1cccnc1 here?
The inhibition was 90.1% (active).

With O=[N+]([O-])c1c(NCCO)cc(Sc2nc3ccccc3s2)c2nonc12 as the molecule, how does the inhibition read?
Its inhibition is 78.7% (active).

For Cc1ccnc(SCC(=O)Nc2cccc(S(=O)(=O)N3CCOCC3)c2)n1, which inhibition is on record?
The inhibition was -13% (inactive).

For C=CC[C@H](CC(=O)OC(C)(C)C)C(=O)OC[C@H]1CCCN1C(=O)[C@H](CC=C)CC(=O)N(CCO)Cc1ccccc1, which inhibition is on record?
The inhibition was 4.1% (inactive).

With CCCCCCC(=O)Nc1nc(C)c(-c2csc(Nc3cc(Cl)ccc3OC)n2)s1 as the molecule, how does the inhibition read?
The inhibition was 5.64% (inactive).

For COc1cccc(OCC(=O)Nc2ccccc2C(N)=O)c1, which inhibition is on record?
The inhibition was -7.15% (inactive).
